# Activity calls are given as the source filed them.
# Assay: JC-1 mitochondrial signal, unstimulated HepG2 cells – cell-based, JC-1 fluorescence, 24 h, 100 nL compound, profiling panel (AID 1167)
# Details: HepG2 mitochondrial potential, higher = more signal
# Note: test concentration not given here.
row,Structure (SMILES),z-score
1,CCCCCCc1nc(-c2ccc(-c3ccc(Cl)c(Cl)c3)o2)cc2c1[Si](C(C)C)(C(C)C)OC2,-1.24
2,CCOC(=O)C1=CC[C@@H](c2ccccc2)N(S(=O)(=O)c2ccc(C)cc2)[C@H]1c1ccccc1I,1.5
3,COC(=O)[C@]1(Cc2ccccc2)N=C(c2ccc(OCCCO)cc2)O[C@@H]1c1ccccc1CN=[N+]=[N-],-2.4
4,CC(C)=CCCC=C(C)C(O)C1C=CC2C(=O)N(c3ccccc3)C(=O)C2N1Nc1ccc(C#N)cc1 (stereo not given),-0.428
5,CCOC(=O)C[C@H]1[C@H](OC(=O)c2ccccc2-c2ccccc2)[C@@H](NC(=O)C2CCCCC2)c2cc(OCCCO)ccc2N1C(=O)c1ccc2ccccc2n1,-0.28

# Assay: JC-1 mitochondrial signal, unstimulated adipocytes – cell-based, JC-1 fluorescence, 3T3-L1 adipocytes, 24 h, 100 nL compound, profiling panel (AID 1168)
# Details: JC-1 mitochondrial fluorescence, higher = more signal, called active from +8 up or from −8 down
row,Structure (SMILES),z-score
1,O=C1N(Cc2ccccc2)c2ccccc2C[C@@]12COC(c1ccc(OCCCO)cc1)=N2,-0.382 (inactive)
2,COc1ccc([Si](C)(C)[C@H]2[C@H](CC(=O)N3Cc4ccccc4C[C@H]3CO)O[C@@]3(C(=O)N(c4ccccc4)c4ccccc43)[C@@H]2C)cc1,-0.652 (inactive)
3,C=C(COC)/C(=C/C[C@@H](OC(C)=O)c1ccccc1OCCO)c1cnc2ccccc2c1,-0.433 (inactive)
4,O=C(NCc1ccccc1)[C@@H]1c2ccccc2C(=O)N(Cc2cc(C(F)(F)F)cc(C(F)(F)F)c2)[C@H]1c1ccc(CO)cc1,0.125 (inactive)
5,COCCOC(=O)N1C(=O)[C@@]2(c3cc(C#CCNC(N)=O)ccc31)[C@H](C(=O)Nc1nc3ccccc3s1)[C@H]1C(=O)O[C@H](c3ccccc3)[C@H](c3ccccc3)N1[C@@H]2c1ccccc1OCCO,2.4 (inactive)
6,CC=CC(O)C1C=CC2C(=O)NC(=O)C2N1Nc1ccc(Cl)cc1Cl (stereo not given),-1.04 (inactive)
7,CCCCN1CC=CC23O[C@@H]4/C=C\CCCOC(=O)C4[C@H]2C(=O)N(C(CO)C(C)C)[C@@H]3C1=O (stereo not given in full),-0.525 (inactive)
8,COc1ccc([Si](C)(C)[C@H]2[C@H](CC(=O)N3Cc4ccccc4C[C@H]3CO)O[C@@]3(C(=O)N(C)c4c(Br)cc(C)cc43)[C@@H]2C)cc1,0.0243 (inactive)
9,CC(C)(C)N1CC=CC23O[C@@H]4/C=C\CCCOC(=O)C4[C@H]2C(=O)N(CCCCCO)[C@@H]3C1=O (stereo not given in full),0.186 (inactive)
10,C=C(CCCC)/C(=C/C[C@H](OC(=O)c1ccncc1)c1ccccc1OCCO)c1cc(C(=O)OC)ccc1OC,-0.292 (inactive)
11,COc1ccc(C(=O)Nc2ccc(CN3C(=O)[C@@]4(O[C@@H](CCn5cc(CCO)nn5)[C@H]([Si](C)(C)c5ccc(OC)cc5)[C@H]4C)c4ccccc43)cc2)cc1,-0.201 (inactive)
12,C#CCN1[C@@H](Cc2ccccc2)C(=O)O[C@H](Cc2ccccc2)[C@@H]1/C=C/C1CC1,-0.693 (inactive)
13,O=C1C=C(c2ccccc2)C(=O)C2=C1CC([C@H]1Oc3ccccc3S(=O)(=O)N3CCC[C@@H]13)=CC2,-2.49 (inactive)
14,COC(=O)[C@@]1(Cc2ccccc2)[C@H]2c3cc(C(=O)N4CCCC4)n(Cc4ccc(OC)c(OC)c4)c3C[C@H]2CN1C(=O)c1ccccc1,1.09 (inactive)
15,O=C1c2ccccc2[C@@]2(Cc3ccccc3N(Cc3ccccc3)C2=O)[C@H](c2ccc(CO)cc2)N1Cc1ccccc1Cl,-0.407 (inactive)
16,C=C(CCCC)C(=O)CC[C@@H](OC(=O)c1ccccc1-c1ccccc1C(=O)O)c1ccccc1OCCO,0.306 (inactive)
17,COC(=O)C1(Cc2ccccc2)C=C2C(=C(C)C(=O)C2C)CN1 (stereo not given),-0.046 (inactive)
18,CC[C@@H]1C=C(C(=O)O)[C@H](c2ccc(OC)cc2)N1S(=O)(=O)c1ccc(C)cc1,-0.687 (inactive)

row,Structure (SMILES),z-score
1,COc1ccc([Si](C)(C)[C@@H]2[C@@H](CC(=O)N(CCO)Cc3ccccc3)O[C@]3(C(=O)N(Cc4ccc(I)cc4)c4ccccc43)[C@H]2C)cc1,0.448 (inactive)
2,COc1ccc([Si](C)(C)[C@@H]2[C@@H](CC(=O)N3CCC[C@H]3CO)O[C@]3(C(=O)N(Cc4cccc(N5CCCCC5=O)c4)c4ccccc43)[C@H]2C)cc1,-0.191 (inactive)
3,CCOC(=O)C[C@H]1[C@H](OC(=O)Cc2ccc3c(c2)OCO3)[C@@H](NC(=O)c2ccc3ccccc3n2)c2cc(OCCCO)ccc2N1C(=O)Cc1ccc(OC)cc1,-0.115 (inactive)
4,O=C1[C@H]2C=C(I)[C@H](C[C@@H]2OCCCCCCO)[C@@]12CO2,0.0285 (inactive)
5,C=C(CCCC)/C(=C/C[C@H](OC(C)=O)c1cccc(OCCO)c1)c1cnc2ccccc2c1,0.0664 (inactive)
6,O=C(NC1CC1)[C@@H]1c2ccccc2C(=O)N(CC23CC4CC(CC(C4)C2)C3)[C@H]1c1ccc(CO)cc1,0.397 (inactive)
7,C=CC[C@@]12N=C(c3ccc(OCCCO)cc3)O[C@@H]1c1ccccc1N(CCC)C2=O,2.64 (inactive)
8,C=CCOC(=O)[C@@H]1[C@H]2C(=O)O[C@H](c3ccccc3)[C@H](c3ccccc3)N2[C@H](c2ccc(OCCOC(=O)[C@H]3C[C@H]4C(=O)NCC(=O)N4[C@H]3c3cccc(OCCO)c3)cc2)[C@@]12C(=O)Nc1ccc(I)cc12,1.44 (inactive)
9,COC(=O)C(CC#Cc1ccc2c(c1)[C@]1(C(=O)N2)[C@H](C(=O)N2CCc3cc(OC)c(OC)cc3C2)[C@H]2C(=O)O[C@H](c3ccccc3)[C@H](c3ccccc3)N2[C@@H]1c1ccccc1OCCO)C(=O)OC,0.968 (inactive)
10,C=CCOC(=O)[C@@H]1[C@H]2C(=O)O[C@H](c3ccccc3)[C@H](c3ccccc3)N2[C@H](c2ccc(OCCOC(=O)[C@H]3C[C@H]4C(=O)N[C@@H](CCCCN(C)C)C(=O)N4[C@H]3c3ccc(O)cc3)cc2)[C@@]12C(=O)Nc1ccc(I)cc12,1.33 (inactive)
11,COc1ccc([Si](C)(C)[C@@H]2[C@@H](CC(=O)N3CCC[C@H]3CO)O[C@]3(C(=O)N(Cc4ccc(N5CCOC5=O)cc4)c4ccccc43)[C@H]2C)cc1,1.67 (inactive)
12,CC1CC/C=C\[C@H]2OC34C=CCN(c5ccc6ccccc6c5)C(=O)[C@H]3N(C(C)CO)C(=O)[C@@H]4C2C(=O)O1 (stereo not given in full),0.0486 (inactive)
13,CCCCCCc1nc(-c2ccc(-c3ccc(Cl)c(Cl)c3)o2)cc2c1[Si](C(C)C)(C(C)C)OC2,0.771 (inactive)
14,CCOC(=O)C1=CC[C@@H](c2ccccc2)N(S(=O)(=O)c2ccc(C)cc2)[C@H]1c1ccccc1I,-1.61 (inactive)
15,COC(=O)[C@]1(Cc2ccccc2)N=C(c2ccc(OCCCO)cc2)O[C@@H]1c1ccccc1CN=[N+]=[N-],-0.876 (inactive)
16,CC(C)=CCCC=C(C)C(O)C1C=CC2C(=O)N(c3ccccc3)C(=O)C2N1Nc1ccc(C#N)cc1 (stereo not given),-0.926 (inactive)
17,CCOC(=O)C[C@H]1[C@H](OC(=O)c2ccccc2-c2ccccc2)[C@@H](NC(=O)C2CCCCC2)c2cc(OCCCO)ccc2N1C(=O)c1ccc2ccccc2n1,1.19 (inactive)
